Paper PMC4336329 (PLoS ONE, 2015)
Hit rate of the full screen: of about 310,000 compounds, about 14,000 (4.5%) showed an effect of 50% or more. The effect is printed as a negative number. This is one part of a sample in which strong results are shown more often than they occur.

Target: human ether-à-go-go-related gene (hERG) potassium channel (human, UniProt Q12809)
Test: primary screen, population patch clamp on CHO cells stably expressing hERG; higher = less effect of the substance
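Also: peak tail current of the secondary pulse compared with the same well before compound.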

Chain of human ether-à-go-go-related gene (hERG) potassium channel (Q12809 whole entry, looked up): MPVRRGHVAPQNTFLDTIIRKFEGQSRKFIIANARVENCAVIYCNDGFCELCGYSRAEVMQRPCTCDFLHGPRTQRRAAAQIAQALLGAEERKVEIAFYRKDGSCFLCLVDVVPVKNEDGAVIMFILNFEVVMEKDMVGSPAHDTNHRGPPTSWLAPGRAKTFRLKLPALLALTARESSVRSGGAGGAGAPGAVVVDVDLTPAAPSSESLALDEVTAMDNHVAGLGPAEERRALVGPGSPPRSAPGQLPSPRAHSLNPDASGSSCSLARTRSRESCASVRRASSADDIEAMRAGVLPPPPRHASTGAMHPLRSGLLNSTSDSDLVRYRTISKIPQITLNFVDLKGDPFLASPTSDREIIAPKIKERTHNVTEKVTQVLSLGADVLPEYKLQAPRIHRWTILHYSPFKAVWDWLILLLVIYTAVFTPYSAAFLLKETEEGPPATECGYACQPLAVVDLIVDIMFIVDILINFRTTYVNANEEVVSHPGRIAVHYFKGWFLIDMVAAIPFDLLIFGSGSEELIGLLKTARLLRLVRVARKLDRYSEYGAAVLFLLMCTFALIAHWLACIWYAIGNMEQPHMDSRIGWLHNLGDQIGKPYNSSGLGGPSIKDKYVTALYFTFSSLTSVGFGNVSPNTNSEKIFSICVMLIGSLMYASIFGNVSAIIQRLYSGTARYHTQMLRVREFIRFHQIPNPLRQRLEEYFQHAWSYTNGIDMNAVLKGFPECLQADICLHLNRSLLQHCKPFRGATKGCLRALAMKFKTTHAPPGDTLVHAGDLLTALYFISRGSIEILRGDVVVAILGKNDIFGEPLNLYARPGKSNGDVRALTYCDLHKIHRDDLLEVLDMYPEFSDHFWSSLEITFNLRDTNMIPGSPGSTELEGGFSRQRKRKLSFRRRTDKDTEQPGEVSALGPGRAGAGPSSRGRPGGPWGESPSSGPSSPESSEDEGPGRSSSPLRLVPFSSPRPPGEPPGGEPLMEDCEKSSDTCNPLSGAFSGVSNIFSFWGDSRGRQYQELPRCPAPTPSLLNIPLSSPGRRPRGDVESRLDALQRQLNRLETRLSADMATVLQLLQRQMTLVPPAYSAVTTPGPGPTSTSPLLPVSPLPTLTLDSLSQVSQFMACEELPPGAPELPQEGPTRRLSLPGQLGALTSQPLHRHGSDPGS

Compound	hERG current change (%, negative = inhibition) at 10uM [%]
O=C(Nc1ccnn1C1CCN(Cc2cccc(F)c2F)CC1)C1CCCC1	-23.2
COc1ccc(CC(=O)Nc2ccc(F)c(Cl)c2)cc1S(=O)(=O)N1CCOCC1	-46.1
O=C(CCN1C(=O)/C(=C/c2ccc(F)cc2)SC1=S)Nc1cc([N+](=O)[O-])ccc1O	15
COc1ccc(C(=O)NC2CC2)cc1OC1CCN(Cc2ccc(F)cc2Cl)CC1	-70.9
CNC(=O)/C(C#N)=C/c1c(N2CCCCCC2)nc2ccccn2c1=O	10.2
O=C(Nc1ccc(Cl)cc1C(=O)c1ccccc1)c1ccccc1	3.76
Cc1ccc(C)c(S(=O)(=O)N2CCN(C(=O)CCc3nc4ccccc4c(=O)[nH]3)CC2)c1	-47.1
CCOC(=O)C1(Cc2ccc(Cl)cc2)CCN(Cc2nccn2CC)CC1	-67.6
COc1ccccc1-c1nnc(C2CCN(S(=O)(=O)c3ccccc3[N+](=O)[O-])CC2)o1	-45.2
O=C(CCc1ccccc1)NNC(=O)C1CCCCC1	-2.12
CN(C)CCCNC(=O)CC(c1ccc(F)cc1)c1ccco1 (stereo not shown)	-37.3
CCOC(=O)c1ccc(NC(=S)N(CCCN2CCCC(C)C2)Cc2cccs2)cc1 (stereo not shown)	-76.3
O=C(COc1ncnc2cc([N+](=O)[O-])ccc12)NC(=O)NC1CCCCC1	-56.5
C/C=C(\C)CN1CCCC(CO)(Cc2ccccc2)C1 (stereo not shown)	10.4
O=C(c1cccnc1)N1C2C=CC(C2)C1(C(F)(F)F)C(F)(F)F (stereo not shown)	14.6
O=c1oc2ccccc2c(Nc2ccccc2)c1CN1CCCCC1	-57.1
COc1ccc(C(=O)C2CCCN(C/C=C/c3ccccc3OC)C2)c(OC)c1 (stereo not shown)	-77.5
CC(CN1C(C)CCCC1C)OC(=O)c1ccccc1Cl (stereo not shown)	-26.8
Cn1nc(C(=O)N2CCOCC2)c([N+](=O)[O-])c1C(=O)N1CCOCC1	-54.4
Cc1ccc2nc(SCc3nc4c(cnn4-c4ccccc4)c(=O)[nH]3)[nH]c2c1	15.3
CCNC(=O)C(=O)N/N=C/c1cc([N+](=O)[O-])ccc1O	4.32
Cn1c(C(=O)N2CCCC(C(=O)c3ccc(C(F)(F)F)cc3)C2)cc(=O)n(C)c1=O (stereo not shown)	-71.7
O=C(O)CCCn1cc(NC(=O)c2ccco2)cn1	26.7
COc1cccc(N(C(=O)c2sc(C)nc2C)C(C(=O)NCC2CCCO2)c2ccccc2)c1 (stereo not shown)	-8.87
COc1cc(C2NC(=O)NC(C)=C2[N+](=O)[O-])cc(OC)c1OC (stereo not shown)	9.03

Compound	hERG current change (%, negative = inhibition) at 10uM [%]
Cc1ccc(NC(=O)CSc2nnc([C@H](C)NC(=O)OC(C)(C)C)o2)c(C)c1	-6.67
O=C(c1ccccn1)N1CCCC(N2CCN(c3ccc(F)cc3)CC2)C1 (stereo not shown)	-37.2
CCOC(=O)N1CCC(n2c(SCC(=O)N3CCCC3)nc3ccccc3c2=O)CC1	-20.9
CC(=O)Nc1ccc(NC(=O)C2CCCN(c3nnc(-n4cccc4)s3)C2)cc1 (stereo not shown)	7.44
COc1ccccc1Nc1nc(N)nc(CSc2ncccn2)n1	-24.2
CC(CCc1ccccc1)NC(=O)CN1CCc2ccccc2C1 (stereo not shown)	-22.4
Cc1nc(C)c(N)c(=O)[nH]1.Cl	16.3
O=C(COC(=O)CCNS(=O)(=O)c1ccc2c(c1)OCCO2)NC1CCCc2ccccc21 (stereo not shown)	-0.954
COc1cccc(C(=O)NCCC(=O)NCc2cc(=O)n(C)c(=O)n2C)c1	13.9
CCCCn1c(SCC(=O)N2CCOCC2)nc2ccccc2c1=O	-68.4
c1cc2c(cc1C1CCCCC1)c1c3n2CCN=C3CCC1	-33.9
O=C(O)C(=O)O.c1ccc(-c2ccccc2OCCOCCN2CCOCC2)cc1	6.15
CN(C)CC/C=C1\c2ccccc2Sc2cc(F)c(Cl)cc21.Cl	7.2
CCN1CCN(CCCNC(=O)c2ccc(CS(=O)c3ccc(Br)cc3)o2)CC1 (stereo not shown)	24.5
CCCCCCCN1C2=NCCN2c2ccccc21.Cl	-79.6
O=C(Nc1ccc(N2CCCCC2)cc1)c1cccnc1	4.6
Cc1ccc2c(c1)nnn2C1CCN(CC(=O)N(c2ccccc2)c2ccccc2)CC1	11.4
COc1ccc(C(=O)Nc2ccc(-c3ccc(C)o3)cc2)cc1S(=O)(=O)N1CCOCC1	14.6
Cl.O=C(CCN1CCCC1)Nc1ccc(Br)cc1	-15.7
Cc1cc(C(=O)COC(=O)C2CCN(C(=O)c3ccc(Cl)cc3)CC2)c(C)n1CC1CCCO1 (stereo not shown)	-15.2
Cc1ccc(S(=O)(=O)N2CCC(C(=O)NCCC3=CCCCC3)CC2)cc1C	-11.6
COc1cccc(CNC(=O)CCC2CCCN(C(=O)c3cccc(Cl)c3)C2)c1 (stereo not shown)	-20.9
Cc1cc(C)c2sc(N(CCN(C)C)C(=O)c3c(F)cccc3F)nc2c1.Cl	-2.23
Cc1ccccc1CSCCNC(=O)CCSc1ccccc1	2.74
